Shown are actives, neighbours in structure and some others; about 2.4% of the full set was active somewhere.
FEN1 inh = qHTS Assay for the Inhibitors of Human Flap endonuclease 1 (FEN1). Potency, µM (titrated, usually from 114 µM), most hits filed as inhibitors. Recombinant FEN1 flap cleavage, fluorescence, 15 min. 0.35% of 390,000 active. P39748; note: nearly all actives have a fitted effect of over 65% in size
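Enzyme 10 nM, 15 min RT preincubation with compound; start with substrate 50 nM final; reads at 0 and 15 min; qHTS titration, four-parameter Hill fit.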
Pol eta inh-1 = qHTS for Inhibitors of Polymerase Eta; recombinant Pol eta, fluorescent DNA replication assay; Potency, µM (highest dose often 114 µM), actives largely listed as inhibitors; 1.2% of 390,000 active; AID 588591, 2011
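Fluorescent replication assay: 50 nM final substrate added after a 15 min room-temperature compound preincubation with 10 nM enzyme. Signal taken at 0 min and again at 10 min.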
POLB inh = qHTS Assay for Inhibitors of DNA Polymerase Beta; P06746; Pol beta primer extension/strand displacement, fluorescence kinetic; Potency, µM (doses to about 114 µM), usual class: inhibitors; 1.3% of 340,000 active; AID 485314, 2010
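Pol beta (10 nM) was preincubated with compound for 15 min at room temperature. The reaction was then started with 50 nM substrate and read immediately and after a further 10 min at room temperature.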
Pol kappa inh-1 = qHTS for Inhibitors of Polymerase Kappa | 0.53% of 400,000 active | Potency, µM (highest dose often 107 µM), actives largely listed as inhibitors | purified Pol kappa, fluorescent DNA synthesis assay, 10 min | AID 588579, 2011 | DNA polymerase kappa (Homo sapiens), Q9UBT6
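50 nM final substrate added after 15 min RT preincubation of 10 nM Pol kappa with compound; fluorescence read at 0 and 10 min.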
Pol iota inh = qHTS for Inhibitors of Polymerase Iota | DNA polymerase iota (Homo sapiens), Q9UNA4 | Pol iota fluorescent replication assay, 10 min | Potency, µM (top dose mostly 115 µM), actives largely listed as inhibitors | 1% of 390,000 active | AID 588590, 2011
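Pol iota at 10 nM preincubated 15 min with compounds at room temperature; reaction started with fluorescent substrate, 50 nM final. Fluorescence read kinetically at 0 and 10 min; buffer-only wells as negative control.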
Tb PGK inh = qHTS Assay to Find Inhibitors of Phosphoglycerate Kinase | Phosphoglycerate kinase, glycosomal (Trypanosoma brucei brucei), P07378 | PGK/GAPDH coupled, Kinase-Glo luminescence, 60 min | Potency, µM (series often up to 57.5 µM), most hits filed as inhibitors | 0.043% of 380,000 active | AID 602233, 2012; note: nearly all actives have a fitted effect of over 60% in size
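Luminescent ATP detection (Kinase-Glo Plus) follows a 60-minute room-temperature incubation, with wells lacking PGK as controls. Buffer: 100 mM TEA (pH 7.6), 5 mM MgCl2, 0.01% Tween-20. Coupling enzyme GAPDH (100 nM final) supplies unstable 1,3-BPG in-well.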
GALK confirm = Confirmation Assay for Inhibitors of Human Galactokinase (GALK) | shares compounds with Pol eta inh-1 | purified GALK, Kinase-Glo ATP depletion luminescence | Potency, µM (doses to about 115 µM), hits mostly inhibitors | 70% of 150 active | AID 2015, 2009
Target sequence (P51570 whole entry, looked up): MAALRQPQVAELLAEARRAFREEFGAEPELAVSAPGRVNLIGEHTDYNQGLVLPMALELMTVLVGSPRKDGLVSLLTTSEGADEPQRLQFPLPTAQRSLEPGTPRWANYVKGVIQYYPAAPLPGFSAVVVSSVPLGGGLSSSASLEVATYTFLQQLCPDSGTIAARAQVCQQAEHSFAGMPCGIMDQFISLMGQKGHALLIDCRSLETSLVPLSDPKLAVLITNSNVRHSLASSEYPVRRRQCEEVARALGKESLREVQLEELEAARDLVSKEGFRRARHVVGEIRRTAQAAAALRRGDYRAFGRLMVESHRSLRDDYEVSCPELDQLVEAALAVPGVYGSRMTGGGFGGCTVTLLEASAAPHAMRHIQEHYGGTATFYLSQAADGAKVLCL
GALK redox cs = Confirmatory Assay for Inhibitors of Human Galactokinase (GALK): Phenol-HRP redox assay counterscreen; Phenol red-HRP H2O2 redox cycling, absorbance 600 nm; shares compounds with Pol eta inh-1; AID 2035, 2009; 40% of 150 active; Potency, µM (titrated, usually from 115 µM), hits mostly inhibitors
HEK293 viability = Secondary Assay for Inhibitors of Human Galactokinase (GALK): HEK-293 Cell Viability Assay; shares compounds with Pol eta inh-1; HEK-293 viability, ATP luminescence (CellTiter-Glo), 24/48 h; Potency, µM (titrated, usually from 46.1 µM), hits mostly inhibitors; 10% of 170 active
Pol kappa inh-2 = qHTS for Inhibitors of Polymerase Kappa: Confirmatory Assay for Cherry-picked Compounds; shares compounds with Pol eta inh-1; purified Pol-kappa, fluorescent strand-displacement substrate; Potency, µM, actives largely listed as inhibitors; 76% of 920 active
Pol eta inh-2 = qHTS for Inhibitors of Polymerase Eta: Confirmatory Assay for Cherry-picked Compounds; Pol eta primer extension, TAMRA/BHQ fluorescence, 10 min; Potency, µM, most hits filed as inhibitors; AID 720502, 2013; 64% of 2,600 active; shares compounds with Pol eta inh-1
A number is an active result; n = inactive; u = inconclusive; x = no result shown. Calls come from the whole dose curve; as a rule, active = well fitted curve in the direction sought with a large enough effect; inconclusive = small, poorly fitted or top-dose-only effect, or another doubt; inactive = no such curve, though single readings can be large; an effect the other way counts as inactive or inconclusive.

SMILES | FEN1 inh | Pol eta inh-1 | POLB inh | Pol kappa inh-1 | Pol iota inh | Tb PGK inh | Pol eta inh-2 | others
CN1C(=O)C(C)(C)c2cc(S(=O)(=O)N3CCN(c4ccccc4F)CC3)ccc21 | n | n | n | n | n | n | x
Cc1ccc(-n2nc3c(N4CCC(C(=O)NCCc5ccco5)CC4)nnc(C)c3c2C)cc1 | n | n | n | n | u | n | x
O=C(/C=C/c1ccc([N+](=O)[O-])cc1)Nc1cccc(C(=O)Nc2ccccc2C(=O)O)c1 | u | 28µM | u | n | u | u | 24
O=C(c1ccc2c(=O)n(-c3ccccc3)c(=O)[nH]c2c1)N1CCN(Cc2cccs2)CC1 | n | x | x | n | n | x | x
Cc1ccc2cc(/C=N/NC(=O)c3ccccc3O)c(Cl)nc2c1 | n | 15.8µM | n | n | n | n | u
CCCn1c(N)c(C(=O)CSc2nnc(-c3c[nH]c4ccccc34)n2C2CC2)c(=O)[nH]c1=O | n | n | x | n | n | n | x
O=C1NN(c2ccc(Br)cc2)C(=O)/C1=C\c1ccc(O)cc1O | n | n | n | n | u | n | x | GALK confirm=47µM;GALK redox cs=n;HEK293 viability=n
O=C(O)c1cc(-c2ccc(/C=N/Nc3ccc(Cl)cc3)o2)ccc1Cl | n | u | n | n | u | n | x
O=C(NCCc1ccccc1)c1cnc2sc(N3CCCCCC3)nn2c1=O | n | n | n | n | n | n | x
C=CCOc1ccccc1/C=c1\sc2nc(=O)c(C)nn2c1=O | n | 28.2µM | 25.1µM | 50.1µM | 10µM | n | 21.3 | Pol kappa inh-2=37.7
Cc1cc(C(=O)Nc2sccc2C#N)c2ccccc2n1 | n | 44.7µM | n | n | u | n | u
COc1ccccc1NC(=O)Cn1c(=O)n(CCc2ccccc2)c(=O)c2c3c(sc21)CN(C(C)=O)CC3 | n | n | n | n | n | n | x
O=C(NCCc1ccccc1)c1ccc2c(=O)[nH]c3c(C(=O)NCC4CCCO4)sc(=S)n3c2c1 (stereo unspecified) | u | n | n | u | u | n | x | GALK confirm=37.5µM;GALK redox cs=n;HEK293 viability=n
Cc1cccc(OCC(=O)NNC(=O)c2ccc([N+](=O)[O-])cc2)c1 | n | n | n | n | n | n | x
Cc1csc(NC(=O)c2cc(C)nc3ccccc23)n1 | n | n | n | n | n | n | x
Cc1cccc(Nc2ccccc2C(=O)OCC(=O)NCc2ccco2)c1C | n | 79.4µM | n | n | u | n | u
CCc1ccc(NC(=O)N2CCN(c3nnc(C)c4c(C)n(-c5ccc(Cl)cc5)nc34)CC2)cc1 | n | x | n | n | u | x | x
CC(=O)c1ccc(NC(=O)COC(=O)/C=C/c2cccs2)cc1 | n | n | x | n | n | n | x
Cn1c(-n2cccc2)c(-c2c(-c3ccccc3)[nH]c3c2c(=O)[nH]c(=O)n3C)c(=O)[nH]c1=O | n | 79.4µM | 15.8µM | u | 79.4µM | n | x | Pol kappa inh-2=u
Cc1cccc2cc(/C=N/NC(=O)c3ccccc3O)c(Cl)nc12 | n | u | 28.2µM | n | n | n | u
C/C(=N\NC(=O)C1CC1)c1cccc(NC(=O)c2cccc(Cl)c2)c1 | x | x | n | x | x | x | x
Cc1ccccc1-c1nccc(NCCN2CCOCC2)n1 | x | x | x | n | x | x | x
C=C1NN(Cc2ccccc2)C(=O)N1c1ccc(OC)cc1 | n | x | x | n | n | x | x
Cc1cccc(N2CCN(S(=O)(=O)c3ccc4c(c3)C(C)(C)C(=O)N4C)CC2)c1C | n | 22µM | 13µM | u | u | n | u
Cc1ccc(S(=O)(=O)CCC(=O)OCC(=O)Nc2sccc2C#N)cc1 | x | 28µM | x | x | x | n | u
SMILES | FEN1 inh | Pol eta inh-1 | POLB inh | Pol kappa inh-1 | Pol iota inh | Tb PGK inh | Pol eta inh-2 | others
Cc1cccc(NC(=S)NC(=O)/C=C/c2ccco2)c1 | n | 50.1µM | 31.6µM | 79.4µM | 20µM | n | u
O=C(O)C1CN(c2nc(Cl)ccc2[N+](=O)[O-])C1 | n | 20µM | 35.5µM | n | n | u | 30.1 | Pol kappa inh-2=67
CCCCOc1ccc(C(=O)NCCc2csc3nc(-c4ccccc4F)nn23)cc1 | n | n | n | n | n | n | x
S=c1[nH]nc(-c2cc(-c3ccco3)[nH]n2)n1-c1ccccc1Cl | u | 31.6µM | u | u | u | n | u
Cc1ccc(C)c(CN2C(=O)CSc3ccc(C(=O)NCCN4CCOCC4)cc32)c1 | n | n | n | n | n | n | x | GALK confirm=n;GALK redox cs=n;HEK293 viability=n
CC(C)C(=O)NC(=S)Nc1ccc(S(=O)(=O)Nc2nccs2)cc1 | n | n | u | n | n | n | x
O=C(O)c1cccc(NC(=O)c2ccc3c(c2)C(=O)N(Cc2ccco2)C3=O)c1 | n | 17.8µM | u | u | 50.1µM | n | 42.6 | Pol kappa inh-2=67
NNc1nccc(Nc2ccccc2C(=O)O)n1 | n | 12.6µM | u | u | u | n | u
CN(c1ccccc1C(=O)O)S(=O)(=O)c1ccc2c3c(cccc13)C(=O)N2 | u | 12.6µM | 12.6µM | 79.4µM | u | n | u
CCCNS(=O)(=O)c1ccc(NC(=O)Cc2cccs2)cc1 | n | n | n | n | n | n | x
COCCNc1ncnc2ccc(-c3ccccc3C)cc12 | x | x | x | n | x | x | x
COc1ccc(C(C(=O)NC2CCCC2)N(C(=O)c2snc(C(N)=O)c2N)c2cccc(O)c2)cc1 (stereo unspecified) | u | 22µM | 40µM | 79µM | u | n | 76 | Pol kappa inh-2=u

High-throughput results (PubChem BioAssay)
